Assay results: PubChem BioAssay (NCI)
The panel holds about 79,000 compounds, 15% with a hit somewhere; the sample as a whole holds those more often. No stated cut-off is given here; in the data, active means growth inhibition above about 70%; inactive means the rest.

Tests used:
[1] = NCI Yeast Anticancer Drug Screen. Data for the rad50 strain (AID 155);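 further: 0% = growth of vehicle-only cultures of the same strain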; settings: S. cerevisiae rad50 strain growth inhibition; at 50.0 µM; stronger effect = higher value
How it was run: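 Readout: growth inhibition relative to vehicle-treated cultures. Compound exposure was carried out in a genetically defined yeast strain deficient in DNA damage repair.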

[2] = NCI Yeast Anticancer Drug Screen. Data for the mec2-1 strain (AID 157); settings: S. cerevisiae mec2-1 strain, at 50.0 µM, stronger effect = higher value
How it was run: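 Growth inhibition is read against vehicle-treated controls after compound exposure of the mec2-1 yeast strain, which is defective in DNA damage repair or cell cycle control.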

[3] = NCI Yeast Anticancer Drug Screen. Data for the sgs1 mgt1 strain (AID 161);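 further: 0% = growth of cultures given vehicle only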; settings: S. cerevisiae sgs1 mgt1 strain, at 50.0 µM, stronger effect = higher value
How it was run: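 Compounds are added to genetically altered yeast, and growth is compared with cultures given vehicle alone to give percent inhibition.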

[4] = NCI Yeast Anticancer Drug Screen. Data for the cln2 rad14 strain (AID 165);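 further: 0% = growth equal to vehicle treated cultures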; settings: S. cerevisiae cln2 rad14 strain, at 50.0 µM, stronger effect = higher value
How it was run: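 Growth inhibition, relative to vehicle-treated controls, is the read-out. The test organism is a yeast strain with defined genetic alterations, cln2 rad14.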

[5] = NCI Yeast Anticancer Drug Screen. Data for the bub3 strain (AID 167); settings: S. cerevisiae bub3 mutant strain, at 50.0 µM, stronger effect = higher value
How it was run: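 Readout: yeast growth inhibition, expressed relative to vehicle-only wells. The test organism is a mutant strain from a panel with lesions in DNA repair or checkpoint genes.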

[6] = NCI Yeast Anticancer Drug Screen. Data for the mlh1 rad18 strain (AID 175); settings: S. cerevisiae mlh1 rad18 strain growth inhibition; at 50.0 µM; stronger effect = higher value
How it was run: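 Cells of a genetically altered yeast strain, deficient in DNA damage repair, were treated with compound. Their growth was then compared with that of vehicle-treated cultures to give inhibition.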

Measured: growth inhibition

COc1ccc(N=Cc2cc(Cl)cc(Cl)c2OC(=O)c2ccccc2)cc1
inactive: [1] -10.6% | [2] -31.1% | [3] 8.55% | [4] 0.65% | [5] -13.6% | [6] -19.2%

COc1ccc(NC(=O)N(C)C)cc1OC
inactive: [1] 14.8% | [2] -5.25% | [3] -4.2% | [4] -25.6% | [5] 4.4% | [6] 15.8%

NC(=O)COC(=O)c1c(Cl)nc2sccn12
inactive: [1] 7.55% | [2] 5.1% | [3] -13.9% | [4] 4.75% | [5] 24.6% | [6] 19.1%

CC1N(/N=C/c2ccccc2)C(c2ccccc2)C(c2ccccc2)N1/N=C/c1ccccc1 (stereo unspecified)
inactive: [1] 11.4% | [2] 15% | [3] 17.2% | [4] 5.3% | [5] 1.75% | [6] 6.25%

C=CCO[Si](OCC=C)(OCC=C)OCC=C
inactive: [1] 0.85% | [2] -19% | [3] -6.2% | [4] 13.9% | [5] 9.6% | [6] 3.9%

C/C(CC/C(C)=N/NC(N)=O)=N/NC(N)=O
inactive: [1] 1.7% | [2] -3.5% | [3] -9.85% | [4] 0.55% | [5] 21.9% | [6] -9.2%

CCOC(=O)C1=C(C)N(c2ccccc2)C2=C(C(=O)N(c3ccccc3)C2c2ccccc2)C1c1ccccc1 (stereo unspecified)
inactive: [1] 9.9% | [2] -13.8% | [3] 9.25% | [4] 15% | [5] -21.7% | [6] 7.2%

O=C1Cn2c(c3c(nc2=O)CCCC3)N1
inactive: [1] -31.1% | [2] -7.3% | [3] -10.3% | [4] -13.7% | [5] -7.95% | [6] 2.1%

CC(C)NC(=O)N(C(=O)C(F)(F)F)C(C)C
inactive: [1] -0.95% | [2] 7.45% | [3] -4.6% | [4] -41% | [5] 2.1% | [6] 7.5%

N#CCCOCC(OCCC#N)C(OCCC#N)C(OCCC#N)C(COCCC#N)OCCC#N (stereo unspecified)
inactive: [1] -9.85% | [2] -14.6% | [3] -13.2% | [4] 6.15% | [5] 6.8% | [6] -13.2%

Cc1ccc(C(=S)NC(=O)Nc2ccccc2)cc1
inactive: [1] -7.1% | [2] 9.45% | [3] -17.8% | [4] -20.9% | [5] 45.8% | [6] 1.45%

c1ccc2c(c1)nc1n2C2CCC(C2)N1 (stereo unspecified)
inactive: [1] 4% | [2] 10% | [3] 18.8% | [4] 21.9% | [5] 6.15% | [6] 15.7%

Cn1cnc2cc([N+](=O)[O-])ccc21
inactive: [1] -9.6% | [2] -7.95% | [3] -32.2% | [4] -24.6% | [5] -9.6% | [6] 8.8%

CC(C)CCc1ccc(O)cc1
inactive: [1] 5% | [2] -10.9% | [3] -27.2% | [4] -31.9% | [5] 0.65% | [6] -5.15%

CC(NC(=O)N=Nc1ccccc1)C(=O)O (stereo unspecified)
inactive: [1] -3.05% | [2] -8.95% | [3] -9.6% | [4] -39% | [5] -11.1% | [6] 6.2%

C/C=C/Cc1ccc(O)cc1
inactive: [1] 4.9% | [2] -6% | [3] -1% | [4] -25.4% | [5] -1.4% | [6] -1.05%

CC1=C(C(=O)OCCO[N+](=O)[O-])C(c2ccccc2C(F)(F)F)C(C(=O)OC(C)C)=C(C)N1 (stereo unspecified)
inactive: [1] 45.5% | [2] 17.4% | [3] 32.9% | [4] 53% | [5] 30% | [6] -27.1%

CC1(C)OCC(C(OC(=O)c2ccc([N+](=O)[O-])cc2)C(OC(=O)c2ccc([N+](=O)[O-])cc2)C2COC(C)(C)O2)O1 (stereo unspecified)
inactive: [1] 24.6% | [2] 4.25% | [3] -5.3% | [4] 41.2% | [5] 2.9% | [6] 20.4%

O=c1/c(=C/c2ccccc2F)sc2nc3ccccc3n12
inactive: [1] -2.85% | [2] -11.3% | [3] 12.2% | [4] 29% | [5] 21.1% | [6] 12.3%

CC(=O)CCn1ncc(Cl)c(Cl)c1=O
inactive: [1] 1.4% | [2] -18.3% | [3] 3.6% | [4] 7.7% | [5] 1.15% | [6] 4.3%

Cc1nc(C(F)(F)F)cc(=O)[nH]1
inactive: [1] 7.4% | [2] -3.6% | [3] 15.7% | [4] -1.25% | [5] -5.4% | [6] 51%

COC(=O)c1cc(-c2ccc(N)cc2)c2c(=O)n(-c3ccccc3)[nH]c2n1
inactive: [1] 26.1% | [2] 19% | [3] 30.9% | [4] -0.65% | [5] -1.4% | [6] 6.45%

ClCCOCc1ccc(Cl)cc1Cl
inactive: [1] 24.6% | [2] 8.9% | [3] 8.4% | [4] 0.7% | [5] -3.7% | [6] 19.9%

Cc1nc2ccccc2c(=O)n1NC(=O)c1ccc([N+](=O)[O-])cc1
inactive: [1] -43.4% | [2] -26.4% | [3] -13.5% | [4] -21.4% | [5] -10.8% | [6] -19.1%

Cc1cccc(C(=O)OCCCl)c1
inactive: [1] 15.6% | [2] -7.5% | [3] 8.3% | [4] -29.1% | [5] 5% | [6] 5.2%

C[CH2][Ge]([CH2]C)[CH2]C.C[CH2][Ge]([CH2]C)[CH2]C
inactive: [1] 6.5% | [2] 0.35% | [3] -2.45% | [4] -25.4% | [5] 0.9% | [6] -3%

Cc1cc(=O)oc2c(CNC(C(=O)O)C(C)C)c(O)ccc12 (stereo unspecified)
inactive: [1] 5.05% | [2] -15.9% | [3] -19.7% | [4] 7.5% | [5] -16.8% | [6] -6.4%

CCOC(=O)OC1CC2CC(OC(=O)OCC)c3cccc(Br)c3C2c2ccccc21 (stereo unspecified)
inactive: [1] 25.1% | [2] 12.9% | [3] 18.8% | [4] 0.05% | [5] -5.3% | [6] 33.7%

NC(=O)c1ccccc1Sc1ccccc1C(N)=O
inactive: [1] -4.6% | [2] 2.35% | [3] 5.4% | [4] 2.45% | [5] 1.65% | [6] 0.6%

Cc1cccc(-n2cnc3c(N(CCO)CCO)ncnc32)c1
inactive: [1] 6.55% | [2] 2.6% | [3] -10.1% | [4] -4.5% | [5] 2.25% | [6] -4.3%

[C-]#[N+]N=P(c1ccccc1)(c1ccccc1)c1ccccc1
inactive: [1] -18% | [2] -20.8% | [3] -27.9% | [4] 3.2% | [5] -8.65% | [6] 5.65%

CC(=O)Nc1ccc(/C=N/NC(=O)c2ccc(O)cc2)cc1
inactive: [1] 1.7% | [2] 9.55% | [3] -2% | [4] 4.15% | [5] 2.35% | [6] 0.9%

O=C1C=Cc2ccccc2/C1=C/c1nc(-c2ccc(Cl)cc2)oc1O
inactive: [1] -3.2% | [2] 7.05% | [3] -8.75% | [4] -1.2% | [5] 6.9% | [6] -13.3%

COc1cc2c3c4c1OCc1c5c(cc(c1-4)CC3[N+](C)(C)CC2)OCO5 (stereo unspecified)
inactive: [1] 4.35% | [2] 6.3% | [3] 8.7% | [4] 21.1% | [5] 11.1% | [6] -52.1%

CCOC(=O)/C=C(/C)c1ccccc1
inactive: [1] 12.2% | [2] 18.2% | [3] 6.9% | [4] 0.7% | [5] -2.7% | [6] 3.1%

COc1ccccc1Nc1nc(N)nc(N)c1N
inactive: [1] 0.85% | [2] -3.65% | [3] 5% | [4] -3.75% | [5] -4.9% | [6] 11.2%

COC(=O)c1ccccc1NC(=O)Nc1cccc(Cl)c1C
inactive: [1] 13.8% | [2] -2.25% | [3] 25.2% | [4] 12% | [5] 17.6% | [6] 17.4%

CC(C)CC(=O)NC(Nc1ccc(S(=O)(=O)Nc2ncccn2)cc1)(C(F)(F)F)C(F)(F)F
inactive: [1] -2.9% | [2] -9.95% | [3] 14.3% | [4] 20.6% | [5] -5.8% | [6] 6.8%

CC(C)CNCCCC(C)Nc1ccnc2cc(Cl)ccc12 (stereo unspecified)
inactive: [1] 11.3% | [2] -1.45% | [3] -2.25% | [4] -2.95% | [5] -15% | [6] -9.65%

CCOCc1cnc(SC)nc1N
inactive: [1] -0.75% | [2] 7.35% | [3] -9.45% | [4] -0.25% | [5] -0.15% | [6] -14.4%

S=C(Nc1ccccc1)N1N=C2c3ccccc3CC[C@H]2[C@@H]1c1ccccc1
inactive: [1] -24.3% | [2] -37.9% | [3] -37.5% | [4] -1% | [5] -28.2% | [6] -58.5%
